# About 79,000 compounds went through this panel and 15% of them were active in at least one assay; those are over-represented in the sample as a whole. Values without a mark were called inactive. The source made the active and inactive calls. Rule as the data show it: active = growth inhibition above about 70%; inactive = the rest.
# What was measured:
# [1] = NCI Yeast Anticancer Drug Screen. Data for the rad50 strain (AID 155);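 also: 0% = growth of vehicle-only cultures of the same strain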; conditions: S. cerevisiae rad50 strain growth inhibition; at 50.0 µM; hits give high values
# Outline: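 Yeast carrying a defined DNA repair defect were exposed to test compounds, and growth was compared with vehicle-treated controls to give percent inhibition.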
# [2] = NCI Yeast Anticancer Drug Screen. Data for the mec2-1 strain (AID 157); conditions: S. cerevisiae mec2-1 strain, at 50.0 µM, hits give high values
# Outline: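 mec2-1 yeast strain, carrying an alteration in DNA damage repair or cell cycle control, was exposed to compounds; growth inhibition was measured relative to vehicle-treated controls.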
# [3] = NCI Yeast Anticancer Drug Screen. Data for the sgs1 mgt1 strain (AID 161);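 also: 0% = growth of cultures given vehicle only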; conditions: S. cerevisiae sgs1 mgt1 strain, at 50.0 µM, hits give high values
# Outline: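 This yeast growth screen uses a strain with defined DNA-repair lesions; compound-treated growth is compared with vehicle-treated growth.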
# [4] = NCI Yeast Anticancer Drug Screen. Data for the cln2 rad14 strain (AID 165);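 also: 0% = growth equal to vehicle treated cultures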; conditions: S. cerevisiae cln2 rad14 strain, at 50.0 µM, hits give high values
# Outline: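 Yeast carrying cln2 and rad14 alterations (cell cycle control and DNA damage repair) were exposed to compounds. Growth inhibition was measured against vehicle-treated controls.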
# [5] = NCI Yeast Anticancer Drug Screen. Data for the bub3 strain (AID 167); conditions: S. cerevisiae bub3 mutant strain, at 50.0 µM, hits give high values
# Outline: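 Compounds were applied to a genetically altered yeast strain carrying a cell-cycle control defect. Growth inhibition was scored against vehicle-treated controls.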
# [6] = NCI Yeast Anticancer Drug Screen. Data for the mlh1 rad18 strain (AID 175); conditions: S. cerevisiae mlh1 rad18 strain growth inhibition; at 50.0 µM; hits give high values
# Outline: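 Growth inhibition of the yeast strain was measured after compound exposure and expressed relative to vehicle-treated controls. The strain carries defined defects in DNA damage repair.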
Compound,growth inhibition [1],growth inhibition [2],growth inhibition [3],growth inhibition [4],growth inhibition [5],growth inhibition [6]
C1CCC2(CCC34CCCCC3CCCC4)CCCCC2C1 (centres undefined),99.5% (active),99.7% (active),99.5% (active),99.3% (active),99.5% (active),98.2% (active)
CSc1nccc(=O)n1C,9.6%,-14.8%,-9.8%,-52.6%,-21.6%,-2.15%
O=C(O)CC1(c2ccccc2)CCCCC1,-1.1%,7.05%,0.65%,-6.2%,46.8%,2.3%
COc1ccc(C(=O)C(C(=O)CCC(=O)Nc2ccc(Cl)c(Cl)c2)c2ccc(OC)cc2)cc1 (centres undefined),-9.65%,1.7%,-11.3%,-8.6%,18.6%,-17.9%
COc1ccc(/C=C/[n+]2ccccc2)cc1OC,-1.45%,4.85%,4.05%,-14.2%,10.7%,-3.85%
CC1CC(=O)NC(=O)C1,-7.25%,-4.1%,-18.8%,-13%,6.3%,-22.7%
CC(=O)O[C@@H]1C[C@H](C)CC(C)(C)C1,3.35%,5.75%,-10.6%,-3.7%,0.4%,-3.1%
COc1ccc(CC(NC(=O)OCc2ccccc2)C(=O)O)cc1 (centres undefined),1.15%,4.15%,2.7%,-52.1%,18.7%,6.6%
O=C(O)C1(C(=O)O)CC2C3C=CC(C3)C2C1 (centres undefined),-7.75%,-11.7%,0.35%,-48.8%,18.8%,20.5%
O=C(OCC1OC(n2nc(SCc3ccccc3)c(=S)[nH]c2=O)C(OC(=O)c2ccccc2)C1OC(=O)c1ccccc1)c1ccccc1 (centres undefined),1.05%,0.35%,14.2%,-46.9%,-5.7%,31.8%
O=c1[nH]ncc(N/N=C(/C=C/c2ccc(C/C(=N/Nc3cn[nH]c(=O)c3Cl)c3ccccc3)cc2)c2ccccc2)c1Cl,30.1%,8.8%,33.2%,-15.6%,9.65%,4%
Cc1cc(Cl)c(O)c(C2(C(O)c3ccc(O)cc3)NC(=S)NC2=O)c1 (centres undefined),-20.4%,-17.1%,-25.6%,-6.5%,4.95%,-6.75%
COc1cc2c(c3c1/c(=N\N=c1/c4ccccc4n(C)c4c5c(cc(OC)c14)OC(C)(C)C=C5)c1ccccc1n3C)C=CC(C)(C)O2,70% (active),13.6%,64.5%,48%,36.9%,27.4%
Fc1ccccc1/C=C/c1cnnc2ccccc12,19.9%,11.1%,16.1%,-20.4%,5.2%,3.15%
CC(=O)Oc1cccc2cc3cc(C)cc(OC(C)=O)c3c(OC(C)=O)c12,-7.15%,3.8%,2.95%,-2.95%,6.5%,14.7%
COc1ccc(C(=O)C[n+]2cc(Br)cc3ccccc32)cc1,-3.1%,11.8%,1.5%,22.9%,-3.05%,54.5%
CSc1nc(C)c(CCOC(C)=O)c(Cl)n1,-18.1%,-19.4%,-16.2%,-0.25%,17.1%,4.25%
CC(C)N(C)c1ncnc2c1cnn2C,-1.55%,-2.85%,-3.95%,-14.8%,1.75%,-14%
COC(=O)C(N)CO (centres undefined),-40.5%,-27%,-39.8%,4.35%,-34.8%,-26.1%

# — PubChem BioAssay (NCI)
